Here are results for 5 compounds from PubChem BioAssay.

The source made the active and inactive calls.

A short description of assay [1]: small molecules captured by biotinylated probe aFSTL3 – biochemical, small-molecule microarray, fluorescence 635/667, stem cell growth factor project, primary screen (AID 1064).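 Note: measures binding of the biotinylated anti-FSTL3 antibody to printed compounds.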 The following applies: higher = more signal.
Assay [2] can be described thus: binders from COS7 lysate, DM2A8 probe, primary screen, torsin A project, cell lysate, small-molecule microarray, fluorescence 635/667 (AID 1065). Particulars: higher = more signal, COS7 lysate expressing mutant human TOR1A.
Assay [3] is described as follows: small molecules captured by biotinylated probe aFGF2 – biochemical, small-molecule microarray, fluorescence 635/667, stem cell growth factor project, primary screen (AID 1067).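 Note: measures binding of biotinylated aFGF2 protein to printed compounds on slides; z-score merges feature fluorescence and signal-to-noise across triplicate slides.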 The following applies: higher = more signal.
The nature of assay [4]: small molecules captured by biotinylated probe aFGF10 – biochemical, small-molecule microarray, fluorescence 635/667, stem cell growth factor project, primary screen (AID 1071).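 Note: score merges 667 nm spot intensity and signal to noise from triplicate slides.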 The following applies: higher = more signal.
Assay [5] has as its target Neurogenic locus notch homolog protein 2 (Homo sapiens) (UniProt Q04721). Briefly: small molecules binding Notch2 protein – biochemical, small-molecule microarray, 635 nm fluorescence, stem cell growth factors, primary screen (AID 1073). The following applies: higher = more signal.
Assay [6] concerns the target Pro-neuregulin-1, membrane-bound isoform (Homo sapiens) (UniProt Q02297). Briefly: small molecules binding neuregulin-1 protein – biochemical, small-molecule microarray, fluorescence 635/667, psychiatric disease protein project, primary screen (AID 1075).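 Note: score combines 667 nm spot fluorescence with signal to noise.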 Particulars: NRG1 binding, 635 nm fluorescence, higher = more signal.
Assay [7] has as its system Neuregulin-1 EGF-like domain. Briefly: small molecules binding NRG1 EGF domain – biochemical, small-molecule microarray, 635 nm fluorescence, primary screen (AID 1081).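 Note: binding of the protein to compounds printed on small-molecule microarray slides.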 The following applies: higher = more signal.
Assay [8] is described as follows: FRG1 expression reporter modulators in myotubes – cell-based, C2C12 myotubes, firefly/Renilla luciferase, luminescence, FRG1 inhibition for FSHD, primary screen (AID 1084). The following applies: FRG1 promoter luciferase, higher = more signal, called active from +8 up or from −8 down.
A short description of assay [9]: small molecules captured by biotinylated probe aFST – biochemical, small-molecule microarray, fluorescence 635/667, stem cell growth factor project, primary screen (AID 1086).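 Note: score merges 667 nm fluorescence with signal-to-noise of each printed compound spot.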 The following applies: higher = more signal.
Assay [10] can be described thus: binders of probe aHhip on microarray, primary screen, stem cell growth factor project, biochemical, small-molecule microarray, fluorescence 635/667 (AID 1087).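 Note: score merges spot fluorescence at 667nm with spot signal to noise ratio.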 The following applies: higher = more signal.
Assay [11] concerns PRMT1 (protein arginine N-methyltransferase 1). Description: small molecules binding arginine methyltransferase PRMT1 – biochemical, small-molecule microarray, 635 nm fluorescence, primary screen (AID 1088).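 Note: binding of Prmt1 protein to compounds spotted on small-molecule microarray slides.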 The following applies: higher = more signal.
Assay [12] can be described thus: growth effects on S. cerevisiae YJM789 – YJM789 clinical isolate, OD600, 24 h, basal, primary screen (AID 1089).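 Note: growth of clinical yeast isolate S. cerevisiae YJM 789 seeded 1000 cells per well; test concentration not given here.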 The following applies: higher = more signal, called active from +8 up or from −8 down.
Assay [13] is described as follows: S. pombe growth modifiers, basal conditions – strain 972, OD600, 24 h, no modulator, primary screen (AID 1090).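 Note: basal condition with compound alone and no growth modifier present; test concentration not given here.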 Particulars: S. pombe 972 growth, higher = more signal, called active from +8 up or from −8 down.
Assay [14] in a line: budding yeast growth modifiers under rapamycin – strain BY4716, OD600, 96 h, primary screen (AID 1091). Note: test concentration not given here. The following applies: S. cerevisiae BY4716 + rapamycin, higher = more signal, called active from +8 up or from −8 down.
In assay [15] the target is Torsin-1A-interacting protein 2 (Homo sapiens) (UniProt Q8NFQ8). Description: small molecules binding lysate-expressed LULL1 – cell lysate, human LULL1 lysate, 635/667 nm fluorescence, primary screen (AID 1092).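 Note: probe is lysate of COS7 cells overexpressing human LULL1; score merges per-feature 667 nm fluorescence with signal-to-noise.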 The following applies: small-molecule microarray, hLULL1 lysate binding, 635 nm fluorescence; higher = more signal.
Sequence of Torsin-1A-interacting protein 2 (Homo sapiens) (Q8NFQ8 whole entry, looked up): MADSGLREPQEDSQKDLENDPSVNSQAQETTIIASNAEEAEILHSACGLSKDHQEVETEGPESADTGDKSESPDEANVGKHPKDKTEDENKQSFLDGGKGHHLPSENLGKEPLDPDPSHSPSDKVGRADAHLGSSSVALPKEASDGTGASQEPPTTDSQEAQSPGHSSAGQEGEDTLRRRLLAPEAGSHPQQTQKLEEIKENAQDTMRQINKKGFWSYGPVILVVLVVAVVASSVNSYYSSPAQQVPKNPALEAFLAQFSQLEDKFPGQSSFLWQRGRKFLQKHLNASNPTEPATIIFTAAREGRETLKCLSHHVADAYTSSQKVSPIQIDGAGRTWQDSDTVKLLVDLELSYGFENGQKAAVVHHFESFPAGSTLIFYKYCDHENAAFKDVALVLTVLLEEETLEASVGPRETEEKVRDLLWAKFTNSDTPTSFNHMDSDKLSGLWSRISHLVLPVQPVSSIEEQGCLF
Assay [16] is described as follows: optical density change of DRC41 E. coli – strain DRC41, OD650, 24 h, E. coli filamentation project, primary screen (AID 1093).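 Note: MC1000 strain lacking acrAB efflux and sulA so SOS filamentation is blocked; test concentration not given here.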 Particulars: E. coli DRC41 growth, higher = more signal, called active from +8 up or from −8 down.
The nature of assay [17]: probe aLefty2 binding to arrayed compounds – biochemical, biotinylated probe, 635/667 nm fluorescence, primary screen (AID 1094).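 Note: score merges spot fluorescence near 667 nm with spot signal-to-noise ratio.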 The following applies: small-molecule microarray, higher = more signal.
The subject of assay [18] is Noggin (protein binding on small-molecule microarray). Description: small molecules binding Noggin protein – biochemical, 635/667 nm fluorescence, primary screen (AID 1095).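 Note: score merges 667 nm feature fluorescence with signal to noise over triplicate slides.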 Particulars: 635 nm fluorescence, higher = more signal.
Assay [19] has as its target Neurogenic locus notch homolog protein 3 (Homo sapiens) (UniProt Q9UM47). Briefly: small molecules binding NOTCH3 protein – biochemical, 635/667 nm fluorescence, primary screen (AID 1096). The following applies: small-molecule microarray, 635 nm fluorescence, higher = more signal.
Assay [20] in a line: probe aEGFR binding to arrayed compounds – biochemical, biotinylated probe, 635/667 nm fluorescence, primary screen (AID 1097).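 Note: probe is a biotinylated anti-EGFR antibody binding compounds printed on slides; score combines fluorescence near 667 nm and signal to noise of each spot.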 The following applies: small-molecule microarray, higher = more signal.

Sequence of Neurogenic locus notch homolog protein 2 (Homo sapiens) (Q04721 whole entry, looked up, canonical isoform): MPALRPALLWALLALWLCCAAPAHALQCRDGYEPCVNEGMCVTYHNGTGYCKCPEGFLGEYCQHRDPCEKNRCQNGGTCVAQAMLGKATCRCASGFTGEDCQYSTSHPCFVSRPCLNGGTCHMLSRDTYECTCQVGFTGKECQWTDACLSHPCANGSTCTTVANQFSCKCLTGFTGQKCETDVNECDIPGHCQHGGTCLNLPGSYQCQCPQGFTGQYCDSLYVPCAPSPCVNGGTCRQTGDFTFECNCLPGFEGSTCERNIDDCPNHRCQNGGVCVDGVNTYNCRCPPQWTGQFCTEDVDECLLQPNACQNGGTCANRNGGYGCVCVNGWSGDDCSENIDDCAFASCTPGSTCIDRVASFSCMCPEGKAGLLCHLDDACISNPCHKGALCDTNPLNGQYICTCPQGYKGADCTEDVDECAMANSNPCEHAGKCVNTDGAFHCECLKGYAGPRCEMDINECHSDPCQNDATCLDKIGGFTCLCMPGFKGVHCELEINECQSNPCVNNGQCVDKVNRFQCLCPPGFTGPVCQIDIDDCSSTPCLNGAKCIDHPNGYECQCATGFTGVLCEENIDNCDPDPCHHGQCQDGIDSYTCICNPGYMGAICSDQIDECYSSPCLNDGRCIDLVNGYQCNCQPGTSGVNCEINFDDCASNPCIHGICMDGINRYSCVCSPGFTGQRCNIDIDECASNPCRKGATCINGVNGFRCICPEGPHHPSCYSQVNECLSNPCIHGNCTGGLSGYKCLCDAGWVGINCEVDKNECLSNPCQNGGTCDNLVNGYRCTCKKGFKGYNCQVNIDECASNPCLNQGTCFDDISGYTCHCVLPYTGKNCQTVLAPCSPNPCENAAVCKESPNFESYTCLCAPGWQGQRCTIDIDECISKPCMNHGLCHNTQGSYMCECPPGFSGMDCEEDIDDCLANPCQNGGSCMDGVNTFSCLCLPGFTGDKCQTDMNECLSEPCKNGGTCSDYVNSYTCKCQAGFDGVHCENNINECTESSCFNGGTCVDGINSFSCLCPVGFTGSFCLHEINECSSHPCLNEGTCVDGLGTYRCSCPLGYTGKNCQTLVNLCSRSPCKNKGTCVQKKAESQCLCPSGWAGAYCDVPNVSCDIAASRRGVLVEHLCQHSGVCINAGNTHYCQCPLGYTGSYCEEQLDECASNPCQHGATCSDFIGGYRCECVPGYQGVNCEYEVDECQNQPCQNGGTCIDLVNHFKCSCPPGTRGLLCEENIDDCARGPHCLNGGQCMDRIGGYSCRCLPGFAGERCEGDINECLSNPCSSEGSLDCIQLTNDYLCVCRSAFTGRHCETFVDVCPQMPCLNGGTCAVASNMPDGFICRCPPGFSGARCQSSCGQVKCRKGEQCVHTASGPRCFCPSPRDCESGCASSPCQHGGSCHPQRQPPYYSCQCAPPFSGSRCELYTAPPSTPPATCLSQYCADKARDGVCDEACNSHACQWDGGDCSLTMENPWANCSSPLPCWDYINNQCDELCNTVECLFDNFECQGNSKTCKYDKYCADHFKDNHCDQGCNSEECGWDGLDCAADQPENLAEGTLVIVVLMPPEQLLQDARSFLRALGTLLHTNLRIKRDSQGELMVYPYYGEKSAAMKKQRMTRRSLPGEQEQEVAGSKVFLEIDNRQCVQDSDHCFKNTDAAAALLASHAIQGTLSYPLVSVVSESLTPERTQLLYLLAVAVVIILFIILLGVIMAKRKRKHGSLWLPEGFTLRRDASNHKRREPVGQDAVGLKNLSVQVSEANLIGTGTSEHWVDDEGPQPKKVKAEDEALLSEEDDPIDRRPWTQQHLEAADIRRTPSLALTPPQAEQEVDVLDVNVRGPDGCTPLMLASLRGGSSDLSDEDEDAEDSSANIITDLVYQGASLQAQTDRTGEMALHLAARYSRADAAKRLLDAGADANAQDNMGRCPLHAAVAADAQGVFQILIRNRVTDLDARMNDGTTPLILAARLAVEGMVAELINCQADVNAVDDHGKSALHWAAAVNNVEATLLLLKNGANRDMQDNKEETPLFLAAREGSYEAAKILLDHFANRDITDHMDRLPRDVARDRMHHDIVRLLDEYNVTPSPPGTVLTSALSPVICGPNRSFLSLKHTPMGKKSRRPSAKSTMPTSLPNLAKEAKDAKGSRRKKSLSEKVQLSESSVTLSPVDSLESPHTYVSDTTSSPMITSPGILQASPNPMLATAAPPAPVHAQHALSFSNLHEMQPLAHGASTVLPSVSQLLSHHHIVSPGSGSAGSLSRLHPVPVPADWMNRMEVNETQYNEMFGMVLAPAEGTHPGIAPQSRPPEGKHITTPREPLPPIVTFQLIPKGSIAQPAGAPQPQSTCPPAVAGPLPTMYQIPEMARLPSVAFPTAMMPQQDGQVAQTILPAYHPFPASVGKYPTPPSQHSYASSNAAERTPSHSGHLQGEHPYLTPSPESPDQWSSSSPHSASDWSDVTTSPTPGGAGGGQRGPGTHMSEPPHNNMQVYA
Sequence of Pro-neuregulin-1, membrane-bound isoform (Homo sapiens) (Q02297 whole entry, looked up, the tested form may be a part, canonical isoform): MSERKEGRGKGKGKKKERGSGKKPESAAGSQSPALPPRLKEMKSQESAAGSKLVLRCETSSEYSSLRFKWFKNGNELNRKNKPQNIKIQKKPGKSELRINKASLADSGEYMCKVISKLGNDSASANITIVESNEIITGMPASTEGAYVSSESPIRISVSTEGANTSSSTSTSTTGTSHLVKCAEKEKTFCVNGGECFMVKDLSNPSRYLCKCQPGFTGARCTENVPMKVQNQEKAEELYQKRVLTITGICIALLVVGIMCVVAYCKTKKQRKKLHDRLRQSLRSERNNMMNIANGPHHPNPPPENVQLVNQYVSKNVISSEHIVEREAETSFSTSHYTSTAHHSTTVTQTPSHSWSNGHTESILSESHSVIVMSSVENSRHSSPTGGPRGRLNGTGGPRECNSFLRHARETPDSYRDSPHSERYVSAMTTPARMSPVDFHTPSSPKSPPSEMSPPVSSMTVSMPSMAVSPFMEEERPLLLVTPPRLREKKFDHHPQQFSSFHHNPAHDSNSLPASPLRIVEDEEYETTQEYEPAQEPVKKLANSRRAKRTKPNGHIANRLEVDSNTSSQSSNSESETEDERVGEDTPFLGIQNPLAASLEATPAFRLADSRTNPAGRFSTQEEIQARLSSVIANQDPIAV

Take `O=C1O[C@@H](c2ccccc2)[C@@H](c2ccccc2)N2[C@@H](c3ccc(OCCO)cc3)[C@]3(C(=O)Nc4ccccc43)[C@@H](C(=O)N3CCN(c4ncccn4)CC3)[C@H]12`: the composite z-score in assay [1] was 0.0612; in assay [2] it was 0.574; in assay [3], -0.0493; in assay [4], 0.267; in assay [5], 1.25; in assay [6], 1.27. Moreover, the composite z-score in assay [7] is 1.34; in assay [9], 0.847; in assay [10] it was 0.106; in [11], 1.53; in assay [15], 2.97; in [17], 1.04. The results for the composite z-score in assay [18], in [19] and in assay [20] were 0.952, 1.1 and 0.0679, respectively. The z-score is -0.968 (inactive) in assay [8]; 1.94 (inactive) in [12]; 1.4 (inactive) in assay [13]; 4.77 (inactive) in assay [14]; 0.856 (inactive) in assay [16].
On to `CCN1C(=O)[C@H]2[C@H]3[C@H](O)[C@H](O)CC(=NOCc4ccccc4)[C@H]3CC[C@H]2C1=O`, for which the composite z-score is -0.5 in assay [1]; 0.391 in assay [2]; -0.116 in assay [3]; 0.611 in assay [4]; 0.262 in assay [5]; -0.0759 in assay [6]. Also, the composite z-score is -0.0363 in assay [7]; 0.214 in assay [9]; -0.226 in assay [10]; -0.204 in assay [11]; 0.21 in assay [15]; -0.386 in [17]. Besides, the composite z-score is 0.863 in assay [18], 0.469 in assay [19] and -0.0953 in assay [20]. Moreover, the z-score in [8] was 0.273 (inactive); in [12] it was -0.896 (inactive); in assay [13], -0.337 (inactive); in assay [14], -0.262 (inactive); in assay [16] it was 0.632 (inactive).
For `C=COC[C@H]1CN2[C@@H](CC[C@@H](C)[C@@H]2c2ccc(Br)cc2)C(=O)O1`, the composite z-score in [1] is -0.6; in assay [2] it was 0.268; in assay [3], -0.151; in assay [4], 0.581; in assay [5], 0.793; in assay [6], 0.0578. The composite z-score was 1.12 in assay [7]; 0.355 in [9]; 0.0373 in assay [10]; 1.4 in [11]; 1.99 in [15]; -0.155 in [17]. The composite z-score in assay [18] stood at 0.372; in assay [19], 0.521; in [20] it was 0.0402. Besides, the z-score in [8] is -0.688 (inactive); in assay [12], -2.69 (inactive); in [13], -4.68 (inactive); in [14], -1.52 (inactive); in [16] it was -0.0786 (inactive).
Take `CC(=O)OC[C@H]1O[C@H](CCON=C(C)CCC(=O)OC[C@H]2O[C@H](C#Cc3ccccc3)C=C[C@@H]2Oc2ccc(C)cc2)C=C[C@@H]1OC(C)=O`: the composite z-score in [1] is -0.41; in [2], 0.703; in assay [3] it was -0.12; in assay [4], 0.479; in [5], -0.126; in assay [6], 0.0383. Also, the composite z-score is 0.359 in [7]; 0.265 in assay [9]; -0.132 in assay [10]; 0.269 in [11]; 0.719 in [15]; -0.181 in assay [17]. In addition, the composite z-score in assay [18] was 0.465; in [19], -0.0894; in assay [20], 0.0567. In addition, the z-score was 0.718 (inactive) in [8]; -0.465 (inactive) in [12]; -0.0797 (inactive) in [13]; -0.579 (inactive) in [14]; 0.554 (inactive) in assay [16].
As to `C=CCOC(=O)[C@H]1[C@@H]2C(=O)O[C@@H](c3ccccc3)[C@@H](c3ccccc3)N2[C@@H](c2ccc(OCCOC(=O)[C@H]3C[C@H]4C(=O)N5CCC[C@H]5C(=O)N4[C@H]3c3cccc(OCCO)c3)cc2)[C@]12C(=O)Nc1ccc(I)cc12`, the composite z-score in assay [1] stood at 1.82; in assay [2], 1.9; in assay [3], 0.522; in assay [4], 0.92; in assay [5], 1.47; in assay [6] it was 2.91. Further, the composite z-score in [7] came out at 1.47; in assay [9], 2.63; in [10] it was 0.794; in [11], 1.53; in [15], 3.41; in [17] it was 1.35. Moreover, the composite z-score in [18] was 1.49; in [19] it was 1.12; in [20], 0.938. Besides, the z-score in [8] was 1.07 (inactive); in assay [12], -0.104 (inactive); in assay [13], -0.77 (inactive); in [14], 0.289 (inactive); in [16] it was -0.301 (inactive).
